Data as given in the supplement of paper PMC10338343.
± gives the standard deviation.

Each sequence was assayed on EfPiwi piRISC loaded with L1MC piRNA (26 nt) (assay: pre-steady-state target cleavage rate (min^-1); auxiliary factor: 500 nM Ephydatia muelleri Gtsf1; guide: L1MC piRNA 5'p-UAACUAAAUACUAUGCAAGCUGUAGG; MIWI and MILI are mouse PIWI proteins and EfPiwi is from a freshwater sponge; tags in brackets are library labels; higher = faster piRNA-guided slicing of the target).
Description: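 Cleave-'n-Seq: a library of target RNAs (target site in constant flanks) at […] was incubated with 1 nM active freshwater sponge Ephydatia fluviatilis Piwi piRISC (synthetic 5'-monophosphorylated piRNA guide) with or without 500 nM EmGtsf1 at 33 °C for 1 min to 16 h. Uncleaved targets were sequenced and the pooled three trials fitted to a burst-and-steady-state model to give the pre-steady-state cleavage rate (min^-1). Sequence is the target site only. Fits with R² ≤ 0 are excluded.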
With UCCUCCUUCUGCUUGCAUAGUAUUUAGUUA the “pre-steady-state target cleavage rate” value was 0.11 ± 0.028. In the case of UCCUGGUUGUGCUUGCAUAGUAUUUAGUUA, the “pre-steady-state target cleavage rate” value is reported as 0.0119 ± 0.0045. In the case of UCCUGGAUCAGCUUGCAUAGUAUUUAAGUUA, the “pre-steady-state target cleavage rate” value is reported as 0.00608 ± 0.0023. UCCUCCUAGAGCUUGCAUAGUAUUUUCAAA was tested, and the “pre-steady-state target cleavage rate” value was 0.00252 ± 0.0022. For UCCUGGAUGAGCCUGCAUAGUAUUUAGUUA, the “pre-steady-state target cleavage rate” value was 0.032 ± 0.011. With UCCUCCUACAGCUUCCAUUGUAUUUAGUUA the “pre-steady-state target cleavage rate” value was 0.00393 ± 0.0019. For UCCUGCUACAGCUUGCAUAGUCUUUAGUUA, the “pre-steady-state target cleavage rate” value was 0.00416 ± 0.001. For UCCUGCUACAGCUUGCAGUAGUAUUUAGUUA, the “pre-steady-state target cleavage rate” value was 0.0051 ± 0.0024. For UCCUGGAUGAGCUUGAAUAGUAUUUAGUUA, the “pre-steady-state target cleavage rate” value was 0.00419 ± 0.0027. For UCCUGCUACAGCUUGCAAAGUAAUUAGUUA, the “pre-steady-state target cleavage rate” value was 0.00362 ± 0.0019. With UCCUGGAACAGCUUGCUUAGUAUAUAGUUA the “pre-steady-state target cleavage rate” value was 0.0104 ± 0.0048. For UCCUGGAAGAGCUUGCAUAGUAUAUAGUUA, the “pre-steady-state target cleavage rate” value was 0.0114 ± 0.0044. For UCCUGGUUCAGGUUGCAUAGUAUUUAGUUA, the “pre-steady-state target cleavage rate” value was 0.0166 ± 0.0047. In the case of UCCUCGUACAGCUUGCAUAGUUUUUAGUUA, the “pre-steady-state target cleavage rate” value is reported as 0.0267 ± 0.0072. In the case of UCCUGGAACAGUUGCAUAGUAUUUAGUUA, the “pre-steady-state target cleavage rate” value is reported as 0.0543 ± 0.013. With UCCUGGAACAGCUUGCACAGUAUUUAGUUA the “pre-steady-state target cleavage rate” value was 0.0589 ± 0.015. With UCCUGGAACAGCUUGCAUAGUUUUUAGUUA the “pre-steady-state target cleavage rate” value was 0.00683 ± 0.0019. UCCUGGAUCACGAUGCAUAGUAUUUAGUUA was tested, and the “pre-steady-state target cleavage rate” value was 0.0115 ± 0.004. For UCCUGGAUCAGCUUGCAUAGUAAUUUGUUA, the “pre-steady-state target cleavage rate” value was 0.00366 ± 0.002. For UCCUGGUACAGCAUGCAAAGUAUUUAGUUA, the “pre-steady-state target cleavage rate” value was 0.00646 ± 0.0023. With UCCUGGAACAGCUUGCAUAGUAAUUUGUUA the “pre-steady-state target cleavage rate” value was 0.0032 ± 0.002. In the case of UCCUGCUAGAGCUUGCAUAGUAUUUAGUAA, the “pre-steady-state target cleavage rate” value is reported as 0.00419 ± 0.0014. In the case of UCCUGGAACAGCUUGCAUAGUAAAAAGUUA, the “pre-steady-state target cleavage rate” value is reported as 0.00324 ± 0.0027. UCCUCCUACAGCUUGCAUAGUAGUUAGUUA was tested, and the “pre-steady-state target cleavage rate” value was 0.00786 ± 0.0026. UCCUGGAUGAGCUUGGAUAGUAUUUAGUUA was tested, and the “pre-steady-state target cleavage rate” value was 0.0043 ± 0.0033. With UCCUGGAACUCCUUGCAUAGUAUUUAGUAA the “pre-steady-state target cleavage rate” value was 0.00371 ± 0.0017. For UCCUGGAAGAGCUUGGAUAGUAUUUAGUUA, the “pre-steady-state target cleavage rate” value was 0.00392 ± 0.0027. With UCCUCCUAGAGCUUGCAUAGUAUUUAGAAA the “pre-steady-state target cleavage rate” value was 0.00517 ± 0.0019. With UCCUGGAUGCGCUUGCAUAGUAUUUAGUUA the “pre-steady-state target cleavage rate” value was 0.0286 ± 0.0065. UCCUCCUUCAGCUUGCAUAGAAUUUAGUUA was tested, and the “pre-steady-state target cleavage rate” value was 0.00469 ± 0.0021. With UCCUCCUACAGCUUGCAUAGUAAUAAGUUA the “pre-steady-state target cleavage rate” value was 0.0073 ± 0.004. With UCCUGGAUGUCGAAGCUUAGUAUUUACUUA the “pre-steady-state target cleavage rate” value was < 0.0001. In the case of UCCUGCUACAGCUUGCAUAGUACUUAGUUA, the “pre-steady-state target cleavage rate” value is reported as 0.00608 ± 0.0018. In the case of UCCUGGAUGUGCCUUGCAUAGUAUUUAGUUA, the “pre-steady-state target cleavage rate” value is reported as 0.0886 ± 0.031. With UCCUGGAACUGCUUGGAUAGUAUUUAGUUA the “pre-steady-state target cleavage rate” value was 0.0527 ± 0.014. With UCCUGGAUGUGUUUGCAUAGUAUUUAGUUA the “pre-steady-state target cleavage rate” value was 0.0181 ± 0.0055. In the case of UCCUGGUACAGCUUGCAUUGUAUUUAGAAA, the “pre-steady-state target cleavage rate” value is reported as 0.00329 ± 0.0019. For UCCUGGUACAGCUUGCUUAGUAUAUAGUUA, the “pre-steady-state target cleavage rate” value was 0.0737 ± 0.025. For UCCUGCUACAGCUUGCAUAGUAUUUAGUAUA, the “pre-steady-state target cleavage rate” value was 0.00675 ± 0.0019. For UCCUGCUACUGCUUGCAUAGUAUUUAGAUA, the “pre-steady-state target cleavage rate” value was 0.00383 ± 0.0018.
